Measured values taken from the supplement of paper PMC6555819.

Key:
Test in all cases: PBM binding z-score (relative to random genomic background probes); higher = stronger binding; sequences stand for … in GC…GCGATTGACAGCGTAGAATGAAGG
[1] = system: FXR:RXRa (NR concentration 270 nM, RXRa partner concentration 90 nM)
Method in brief: (§1)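 Scanned fluorescence from custom Agilent 4×180K protein-binding microarrays was regression-normalized. Binding z-scores use random background probes as reference. Ligand-free nuclear receptor dimers were incubated on the arrays for 1 h and detected with antibodies against each partner (one per run).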

[2] = system: LXRa:RXRa (NR concentration 270 nM, RXRa partner concentration 90 nM)
Method in brief: as §1

[3] = system: LXRa homodimer (NR concentration 270 nM)
Method in brief: as §1

[4] = system: LXRb:RXRa (NR concentration 270 nM, RXRa partner concentration 90 nM)
Method in brief: as §1

[5] = system: LXRb homodimer (NR concentration 270 nM)
Method in brief: as §1

[6] = system: PPARa:RXRa (NR concentration 270 nM, RXRa partner concentration 90 nM)
Method in brief: as §1

[7] = system: PPARg:RXRa (NR concentration 180 nM, RXRa partner concentration 90 nM)
Method in brief: as §1

[8] = system: PPARg:RXRa 270nM:90nM, anti-RXR (NR concentration 270 nM, RXRa partner concentration 90 nM)
Method in brief: as §1

[9] = system: PPARg:RXRa 30nM:10nM, anti-RXR (NR concentration 30 nM, RXRa partner concentration 10 nM)
Method in brief: as §1

[10] = system: PPARg:RXRa 90nM:30nM, anti-RXR (NR concentration 90 nM, RXRa partner concentration 30 nM)
Method in brief: as §1

[11] = system: PPARg:RXRa DBDmut IVT, anti-RXR (DBD mutation: RXRa K156A/R161A, NR concentration 270 nM, RXRa partner concentration 90 nM)
Method in brief: as §1

[12] = system: PPARg:RXRa IVT, anti-PPARg (NR concentration 270 nM, RXRa partner concentration 90 nM)
Method in brief: as §1

[13] = system: PPARg DBDmut IVT, anti-PPARg (DBD mutation: PPARg1 K132A/R137A, NR concentration 270 nM)
Method in brief: as §1

[14] = system: PPARg homodimer (NR concentration 180 nM)
Method in brief: as §1

[15] = system: PXR:RXRa (NR concentration 270 nM, RXRa partner concentration 90 nM)
Method in brief: as §1

[16] = system: PXR homodimer (NR concentration 270 nM)
Method in brief: as §1

[17] = system: RARa:RXR (NR concentration 270 nM, RXRa partner concentration 90 nM)
Method in brief: as §1

[18] = system: RARa homodimer (NR concentration 270 nM)
Method in brief: as §1

[19] = system: RARb:RXRa (NR concentration 270 nM, RXRa partner concentration 90 nM)
Method in brief: as §1

[20] = system: PPARg DBDmut:RXRa IVT, anti-PPARg (DBD mutation: PPARg1 K132A/R137A, NR concentration 270 nM, RXRa partner concentration 90 nM)
Method in brief: as §1

| Sequence | PBM binding z-score [1] | PBM binding z-score [2] | PBM binding z-score [3] | PBM binding z-score [4] | PBM binding z-score [5] | PBM binding z-score [6] | PBM binding z-score [7] | PBM binding z-score [8] | PBM binding z-score [9] | PBM binding z-score [10] | PBM binding z-score [11] | PBM binding z-score [12] | PBM binding z-score [13] | PBM binding z-score [14] | PBM binding z-score [15] | PBM binding z-score [16] | PBM binding z-score [17] | PBM binding z-score [18] | PBM binding z-score [19] | PBM binding z-score [20] |
| --- | --- | --- | --- | --- | --- | --- | --- | --- | --- | --- | --- | --- | --- | --- | --- | --- | --- | --- | --- | --- |
| ATATGTATGTTAGGGTCATTCAGAAAGTAGGGAA | 4.58 | 3.8 | 1.34 | 4.19 | 1.46 | 4.84 | 4.3 | 3.99 | 1.85 | 3.4 | 2.61 | 3.27 | 2.23 | 2.64 | 4.24 | 1.37 | 4.82 | 1.45 | 3.15 |  |
| CGAACTAGGTCACCAGGACAGCGAAGAGGTTGGA | 3.93 | 2.11 | -0.245 | 1.55 | -0.88 | 4.91 | 8.61 | 6.98 | 4.85 | 6.78 | 7.82 | 8.67 | 0.871 | 2.15 | 1.34 | -0.232 | 2.32 | 0.196 | 4.21 |  |
| CGAACTAGGTCAAAGGACAGTGAAAGGCGACGTA | 4.11 | 2.54 | 0.0195 | 1.9 | -0.588 | 5.72 | 10.1 | 8.6 | 8.13 | 9.66 | 7.94 | 8.4 | 3.54 | 2.15 | 1.21 | -0.123 | 2.12 | -0.0827 | 3.99 |  |
| ATATGTAGGTAAGGGTCATTCAGAAAGTAGGGAA | 4.33 | 4.17 | 1.56 | 4.24 | 1.45 | 5.52 | 7.89 | 6.82 | 4.58 | 6.85 | 5.88 | 6.35 | 2.93 | 3.52 | 3.78 | 1.25 | 4.55 | 2.02 | 3.61 |  |
| CGAACTACGTCACCAGGACAGTGAAGAGGTTGGA | -0.0876 | -0.2 | -0.121 | -0.435 | -0.676 | -0.258 | 0.527 | -0.464 | 0.0797 | -0.46 | 0.112 | 0.232 | -0.216 | 0.245 | -0.245 | -0.301 | 0.0876 | -0.285 | -0.125 |  |
| CGAACTAGATCAAAGGACAGTGAAAGGCGACGTA | -0.658 | -0.667 | -0.396 | -0.5 | -0.637 | 1.77 | 3.32 | 4.89 | 2.76 | 4.58 | 1.68 | 1.44 | -0.617 | 0.388 | -0.456 | -0.201 | -0.579 | 0.383 | 0.915 |  |
| CGACCTAGGTCACCAGGACAGTGAAGAGGTTGGA | 4.89 | 2.91 | -0.161 | 2.09 | -0.881 | 4.22 | 5.25 | 4.5 | 1.21 | 3.13 | 4.19 | 4.65 | -0.593 | 1.87 | 1.62 | -0.328 | 2.95 | -0.595 | 4.37 |  |
| CGAACTAGGTCAGAGGACAGTGAAAGGCGACGTA | 1.21 | 0.781 | -0.404 | 0.187 | -0.968 | 3.61 | 8.37 | 6.52 | 6.22 | 7.35 | 7.39 | 7.68 | -0.191 | 1.33 | 0.248 | -0.238 | 0.823 | -0.0193 | 3.36 |  |
| CGAACTCGGTCAAAGGACAGTGAAAGGCGACGTA | 0.719 | 0.857 | -0.21 | -0.0802 | -0.824 | 2.68 | 5.06 | 5.39 | 3.97 | 5.3 | 2.71 | 3.18 | -0.87 | 0.102 | -0.0185 | -0.567 | 0.43 | -0.278 | 2.56 |  |
| CGAACTAGGTCAAACGACAGTGAAAGGCGACGTA | 4.81 | 2.87 | 0.0143 | 2.12 | 0.102 | 5.14 | 8.27 | 6.9 | 5.2 | 7.3 | 8.02 | 8.26 | 0.569 | 1.9 | 1.19 | -0.315 | 2.13 | 0.265 | 3.7 |  |
| CGAACTAGGTCACCAGGACAGTGACGAGGTTGGA | 4.27 | 2.44 | -0.221 | 1.53 | -0.75 | 5.17 | 8.62 | 6.98 | 4.41 | 6.34 | 8.26 | 8.82 | 1.73 | 1.63 | 1.66 | -0.0254 | 2.69 | 0.339 | 4.38 |  |
| ATCTGTAGGTTAGGGTCATTCAGAAAGTAGGGAA | 4.95 | 4.18 | 1.54 | 4.44 | 2.08 | 4.99 | 4.27 | 4.32 | 2.09 | 3.76 | 2.86 | 3.74 | 2.08 | 3.23 | 4.42 | 2.1 | 5.21 | 2.2 | 3.58 |  |
| CAAACTAGGTCACCAGGACAGTGAAGAGGTTGGA | 4.67 | 2.73 | 0.391 | 1.92 | 0.0732 | 5.18 | 9.26 | 7.14 | 5.2 | 7.09 | 8.41 | 8.88 | 1.44 | 2.71 | 1.87 | 0.166 | 2.97 | 0.827 | 4.28 |  |
| GCTTACGGGTCAAAGGTTATGGCATGAATAGAAT | 6.72 | 5.85 | 0.622 | 5.65 | 0.792 | 6.79 |  | 9.38 | 9.74 | 10.5 | 5.17 | 5.79 | 1.1 | 3.11 | 6.13 | 0.477 | 8.41 | 1.41 | 4.56 | 1.49 |
| TCATATAGGTTAAGGTGAAAGTCGAACGATATGA | 2.27 | 1.59 | 0.00535 | 1.55 | 0.204 | 3.44 |  | 4.61 | 4.32 | 4.87 | 4.9 | 4.89 | 1.29 | 1.49 | 1.04 | -0.203 | 2.19 | 0.984 | 2.49 | 1.69 |
